Several values for one entry are separate records, joined by “and”; a condition that tells them apart may be missing. Identical values can stand only once. The whole screen tested about 310,000 compounds, of which about 1,000 (0.32%) were called active. The list is a sample of the results. Entries with a potency or affinity are not part of this list. Unmarked numbers belong to inactive results. No rule for the calls is given here.
Test: PhoP regulon inhibitors, Salmonella typhi PhoP promoter GFP reporter, confirmatory (AID 1850);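 also: 0% = induced wells with vehicle and 100% = uninduced wells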
Details: fluorescence, 4 h, at 50 µM, active compounds read high

| SMILES | inhibition |
| --- | --- |
| O=C1CCS/C(=N\N=C\c2ccc(Cl)cc2Cl)N1 | 6.05% |
| CCc1ccc(-c2cc3c(=O)n(CC(=O)NCCCN4CCN(C)CC4)ncn3n2)cc1 | 5.21% |
| CC1CCCCC1NC(=O)CSc1ccc([N+](=O)[O-])cc1 (stereo unspecified) | 6.99% |
| Cc1cc(-c2nnc3n2N=C(c2ccc(F)cc2)CS3)n[nH]1 | -5.9% |
| COc1ccccc1-n1c(C)cc(C=O)c1C | -1.75% |
| CCCc1nc(Cl)c(C#N)c2c1CCCC2 | -3.33% |
| CCOC(=O)Cc1cn2c(=O)cc(CSCC(=O)Nc3ccc(C)c(C)c3)nc2s1 | -2.4% |
| COc1cc2[nH]c3c(c2cc1OC)CCN1CCCC[C@@H]31 | 5.9% |
| O=S(=O)(c1ccc(F)cc1)c1nc(-c2ccco2)oc1Nc1ccc(F)cc1 | -12.3% |
| C=CCn1c(SCC(=O)NC2CCS(=O)(=O)C2)nnc1-c1ccc(Cl)cc1 (stereo unspecified) | -6.21% |
| O=C(Nc1nnc(C2=COCCO2)o1)c1ccc(F)cc1 | 1.96% |
| O=C(CSc1nnc(C2COc3ccccc3O2)o1)Nc1ccc(F)cc1Cl (stereo unspecified) | -3.78% |
| CCOC(=O)C1=C(COC(=O)C2(C)CC2(Cl)Cl)NC(=O)NC1c1ccc(OC)cc1 (stereo unspecified) | 6.71% |
| COc1ccccc1CNCC(=O)Nc1cc(S(=O)(=O)N2CCCCCC2)ccc1Cl | -6.34% |
| CCN(c1ccc(C(O)(C(=O)OC)C(F)(F)F)cc1)S(=O)(=O)c1ccccc1 (stereo unspecified) | -2.75% |
| CN(C)CCNC(=O)COc1ccc(Cl)cc1Cl | 1.91% |
| COc1ccc(Cl)cc1C(=O)NCCN(C)C | -0.53% |
| CCCSc1nc(N)cc(=O)[nH]1 | 5.93% |
| Oc1ccc2c(c1)c1c3n2CCNC3CCC1 (stereo unspecified) | -4.83% |
| Cc1ccc2c(c1)c1c3n2CCN(C(=O)CCl)C3CCC1 (stereo unspecified) | 7.2% |
| Cc1ccc2c(c1)c1c3n2CCN=C3CCC1 | 0.52% |
| Cc1ccc2c(c1)c1c3n2CCCNC3CCC1 (stereo unspecified) | 5.15% |
| c1ccc(-c2ccc3c(c2)c2c4n3CCN=C4CCC2)cc1 | 6.31% |
| Cc1ccc2c(c1)c1c3n2CCN(C(=O)CN2CCN(C)CC2)C3CCC1 (stereo unspecified) | 4.43% |

| SMILES | inhibition |
| --- | --- |
| CCOP(=O)(c1ccccc1)C1(O)CCCCC1 (stereo unspecified) | 14.1% |
| Cc1ccc(S(=O)(=O)N2C(=O)CCC2C(=O)O/N=C(\N)c2ccccc2)cc1 (stereo unspecified) | -13.3% |
| O=C(CN(C(=O)c1csnn1)c1ccccc1Cl)NC1CCCC1 | 13.4% |
| O=C(O)c1cccc([N+](=O)[O-])c1C(=O)Nc1nc2ccccc2s1 | 4.78% |
| CCn1c(CN2c3ccccc3Sc3ccccc32)n[nH]c1=S | 4.44% |
| O=C(c1cccc(Cl)c1)N1CCCc2ccccc21 | 4.51% |
| Cc1ccc(S(=O)(=O)N2CCN(c3cnn(C)c(=O)c3Cl)CC2)cc1 | -6.96% |
| CCCCn1c(N)c(N(CCC(C)C)C(=O)CCN2C(=O)C3CC=CCC3C2=O)c(=O)[nH]c1=O (stereo unspecified) | 0.9% |
| CCOC(=O)c1c(NC(=O)Cn2nc(C(=O)O)c3ccccc3c2=O)sc2c1CCC(C)C2 (stereo unspecified) | 17.9% |
| COc1cccc(C2(O)CC(C(F)(F)F)=NN2C(=O)c2ccccn2)c1 (stereo unspecified) | 7.91% |
| C[n+]1c2n(c3ccccc31)N=C(c1ccc(Cl)cc1)CS2 | 12.3% |
| C[n+]1c2n(c3ccccc31)N=C(c1ccccc1)CS2 | 0.32% and 11.8% |
| O=C(CSC1=NS(=O)(=O)c2ccccc2N1)NCc1ccc(F)cc1 | -4.98% |
| O=C(CNC(=O)c1ccccc1)N/N=C/c1cccs1 | -1.08% |
| O=C(CNC(=O)c1ccccc1Cl)N/N=C/c1ccc([N+](=O)[O-])s1 | -11.8% |
| O=C(Cc1ccccc1)N/N=C/c1ccc([N+](=O)[O-])s1 | -7.77% |
| O=C(Cc1ccccc1)NCC(=O)N/N=C/c1ccc([N+](=O)[O-])s1 | 11.8% |
| O=C(Cc1cccs1)N/N=C/c1ccccc1 | 10.9% |
| O=C(CNC(=O)c1cccc(F)c1)N/N=C/c1cccc([N+](=O)[O-])c1 | -5.75% |
| Cn1cccc1Cc1nnc(SCC(=O)Nc2ccc3c(c2)OCO3)n1-c1ccc(F)cc1 | -1.53% |
| NC(=O)CN1C(=O)NC2(CCOc3ccccc32)C1=O (stereo unspecified) | 1.52% |
| CC(=O)Nc1ccc(NC(=O)c2cccc(-c3cc4ccccc4oc3=O)c2)cc1 | 12.9% |
| CCn1cc(C(=O)NCCCOC(C)C)c2cc(OC)c(OC)cc2c1=O | 2.36% |
| CN(C)c1ccc(P(=O)(COc2ccc([N+](=O)[O-])cc2)c2ccc(N(C)C)cc2)cc1 | 2.27% |

| SMILES | inhibition |
| --- | --- |
| O=C(CSc1ccc(-c2cccnc2)nn1)N1CCCCCC1 | 1.55% |
| O=C(CCCn1cc([N+](=O)[O-])cn1)NCc1ccccc1 | 8.46% |
| Cc1c(C(=S)NC(=O)C2CC2)c(=O)n(-c2ccccc2)n1C | -1.42% |
| CCc1ccc2c(CN(CC)Cc3nc4ccccc4c(=O)[nH]3)cc(=O)oc2c1 | 1.52% |
| Nc1nc2ccccc2n1CCOc1ccc(Cl)cc1 | 14.7% |
| Cc1ccc(Cn2c(N)nc3ccccc32)cc1 | 9.42% |
| CCn1c(N)nc2ccccc21 | 4.17% |
| Nc1nc2ccccc2n1CCOc1ccc(F)cc1 | -3.28% |
| Cc1ccc(NS(=O)(=O)c2ccc(C(=O)N3CC(C)CC(C)C3)cc2)cc1 (stereo unspecified) | -0.14% |
| Cc1cc(=O)oc2cc(OCc3ccc(S(=O)(=O)N4CCOCC4)cc3)ccc12 | -0.96% |
| CC(C(=O)NC1C=CS(=O)(=O)C1)N1C(=O)/C(=C\c2ccccc2)SC1=S (stereo unspecified) | -9.78% |
| COc1ccc(/C=C2\SC(=S)N(C(C)C(=O)NC3C=CS(=O)(=O)C3)C2=O)cc1 (stereo unspecified) | 0.74% |
| CC(C(=O)N(C)C1CCS(=O)(=O)C1)N1C(=O)/C(=C/c2ccc(F)cc2)SC1=S (stereo unspecified) | -40% |
| O=C(CN1C(=O)/C(=C/c2cccc(Cl)c2)SC1=S)NC1C=CS(=O)(=O)C1 (stereo unspecified) | -2.52% |
| CC(C)c1ccc(/C=C2\SC(=O)N(CC(=O)NC3CCS(=O)(=O)C3)C2=O)cc1 (stereo unspecified) | -0.28% |
| COc1cccc(/C=C2\SC(=S)N(C(C)C(=O)NC3C=CS(=O)(=O)C3)C2=O)c1 (stereo unspecified) | -39% |
| COc1cc2c(cc1OC)C(C)N(C(=O)c1c(C)noc1C)CC2 (stereo unspecified) | -18.4% |
| CC(=O)CCC(=O)OCC(=O)Nc1ccc(SC(F)F)cc1 | -3.54% |
| O=C1CCC(=O)N1c1ccc(NC2CCN(Cc3ccccc3)CC2)c([N+](=O)[O-])c1 | -3.82% |
| CC1(C)C2CC[C@]3(C)C(CC=C4[C@@H]5C[C@@](C)(CO)[C@@H](O)C[C@]5(C(=O)O)CC[C@]43C)[C@@]2(C)CC[C@@H]1O (stereo partly specified) | -13.5% |
| CC(C)(C)NCc1cccn1-c1sc2c(c1C#N)CCCC2 | -5.99% |
| C=CC[n+]1c(/C=C2\C=Cc3cc(C)ccc3N2CC)ccc2ccccc21 | -11.1% |
| CCN1/C(=C/c2ccc3ccccc3[n+]2CCCS(=O)(=O)[O-])C=Cc2cc(C)ccc21 | 14.2% |
| CCOC(=O)C(=CNc1ccc(C(O)(C(=O)OCC)C(F)(F)F)cc1C)C(=O)OCC (stereo unspecified) | -10.1% |

| SMILES | inhibition |
| --- | --- |
| CCOC(=O)c1[nH]c2ccc(OC)cc2c1NC(=O)CN1CCSCC1 | 6.71% |
| Cc1cccc(N2CCN(C(=O)c3csc4ccccc34)CC2C)c1 (stereo unspecified) | -6.46% |
| Cc1nonc1C(=O)N/N=C/c1cccc(O)c1 | -9.29% |
| Cc1cc(C(=O)N/N=C/c2ccc([N+](=O)[O-])o2)c(C)o1 | -1.11% |
| CCCOc1ccc(CCC(=O)N/N=C/c2ccc([N+](=O)[O-])o2)cc1 | 3.44% |
| O=C(CSc1ccc(Cl)cc1)N/N=C/c1ccc([N+](=O)[O-])o1 | -1.14% |
| Cc1ccc(NC(=O)CCC(=O)N/N=C/c2ccc([N+](=O)[O-])o2)cc1C | -0.54% |
| CCCCCC(=O)N/N=C/c1ccc([N+](=O)[O-])o1 | 17.1% |
| Cc1nonc1C(=O)N/N=C/c1ccc(O)c(O)c1 | -18.7% |
| Nc1nonc1C(=O)N/N=C/c1ccc([N+](=O)[O-])o1 | -4.72% |
| COc1ccccc1C(=O)N1CCc2ccccc21 | -2.54% |
| COCCN(C(=S)Nc1cc(C)cc(C)c1)C(C)c1cccnc1 (stereo unspecified) | -6.47% |
| O=C1c2ccccc2C(=O)N1OCc1ccccc1 | -23.3% |
| COc1ccc(N(C)C(=O)CCC(=O)Nc2ccc3nc(N4CCOCC4)cc(C)c3c2)c(OC)c1 | -10.9% |
| CC(C)c1ccccc1OCC(=O)Nc1ccc2[nH]ncc2c1 | -2.28% |
| O=C1CC(c2ccccc2Cl)CC(O)=C1C=Nc1ccccc1 (stereo unspecified) | -11% |
| CC(=O)Nc1ccc(/C=N/NC(=O)CCN2CCN(c3ccccc3)CC2)cc1 | 3.88% |
| Cc1cc(C)cc(OCC(=O)N/N=C/c2ccc([N+](=O)[O-])o2)c1 | -6.8% |
| O=C(CNc1cccc([N+](=O)[O-])c1)N/N=C/c1ccc([N+](=O)[O-])o1 | 17.3% |
| O=C(COc1ccccc1)N/N=C/c1ccc([N+](=O)[O-])o1 | 3.11% |
| Cc1nc2ccccn2c1C(=O)N/N=C/c1ccc([N+](=O)[O-])cc1 | 2.94% |
| O=C(Cc1ccccc1)N/N=C/c1ccc(-c2ccc([N+](=O)[O-])cc2)o1 | -11.9% |
| O=C(CCN1CCN(c2ccccc2)CC1)N/N=C/c1ccccc1O | -12.1% |
| Cc1nc2ccccn2c1C(=O)N/N=C/c1ccccc1[N+](=O)[O-] | 5.76% |
